The nature of assay [1]: liver-stage malaria parasite load reduction – cell-based, known kinase inhibitor set, luminescence, hepatoma host viability (AID 624392).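 Also: infected cells incubated roughly two days before readout.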 The settings on record: Plasmodium liver stage in hepatoma cells, luciferase luminescence, concentration not given here; liver cell % of control: measured here: host liver cell viability; parasite % of control: stronger effect = lower value.
Assay [2] is described as follows: altered dexamethasone sensitivity, NF-kB reporter, cell-based, luciferase, IL-1B stimulus (AID 624486).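 As to percent of negative control (+Dex): 100% = mean signal of vehicle control wells on the plate.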 The settings on record: IL-1B + dexamethasone, luminescence; percent of negative control (+Dex): actives lie on both sides, concentration not given here; z-score: measured here: IL-1B alone, no Dex.
The nature of assay [3]: C. elegans survival during P. aeruginosa infection – whole organism (AID 651566).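 Also: tested at 14 µM; sign flipped so higher z means a lower ratio.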 The settings on record: C. elegans killed by P. aeruginosa, survival ratio.
Assay [4] can be described thus: pro-inflammatory signaling induction in mouse macrophages – cell-based, murine, luminescence (AID 652131). The note with it: murine macrophage pro-inflammatory reporter, stronger effect = higher value.
Assay [5] concerns the target Cellular tumor antigen p53 (Homo sapiens) (UniProt P04637). The assay is described as follows: GFP-p53 level modulators in HPV16+ cells – imaging, known kinase inhibitor set, EGFP/DsRed ratio (AID 1053116).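 Also: cells exposed to compounds for 24 h at 37 °C before reading.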 The note with it: GFP-p53 stability, stronger effect = higher value; EGFP object count: measured here: GFP-p53 positive objects count.
The nature of assay [6]: inducers of IRF3 signaling, differentiated THP-1 – cell-based, PMA-stimulated THP-1, luminescence (AID 1053176). The settings on record: PMA-differentiated THP-1, IRF3 reporter luminescence; stronger effect = higher value.
A short description of assay [7]: MELAS cybrid and Rieske KO viability enhancers – cell-based, MELAS cybrids, Rieske KO mouse fibroblasts, CellTiter-Glo, primary screen (AID 1508586;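 active = mean z-score across replicates of 1.96 or higher in either the MELAS or the Rieske mutant cell line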;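 also: z relative to plate mean and SD of compound and empty wells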). The note with it: low glucose. (ATP-based viability assays read luminescence as a measure of living cells.)
The mark [8] stands for this setting: MELAS cybrid survival, CellTiter-Glo 48 h, stronger effect = higher value.
[9] abbreviates: Rieske KO mouse fibroblast survival, CellTiter-Glo 72 h.

The structures appear in SMILES notation. Active and inactive are the calls of the source. Unless noted, no rule for the calls is given here.

Chain of Cellular tumor antigen p53 (Homo sapiens) (P04637 whole entry, looked up): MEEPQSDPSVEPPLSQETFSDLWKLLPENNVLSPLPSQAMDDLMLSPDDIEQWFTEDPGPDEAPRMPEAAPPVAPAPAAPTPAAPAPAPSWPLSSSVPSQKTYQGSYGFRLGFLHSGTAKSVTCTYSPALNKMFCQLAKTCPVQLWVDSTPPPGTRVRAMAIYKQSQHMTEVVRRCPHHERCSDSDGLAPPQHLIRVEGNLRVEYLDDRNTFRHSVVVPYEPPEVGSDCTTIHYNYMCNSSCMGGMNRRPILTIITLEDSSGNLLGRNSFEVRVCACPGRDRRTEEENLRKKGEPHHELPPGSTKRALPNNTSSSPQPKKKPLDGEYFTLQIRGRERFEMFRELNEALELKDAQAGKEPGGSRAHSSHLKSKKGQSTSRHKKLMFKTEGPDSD

`CS(=O)(=O)CCNCc1ccc(-c2ccc3ncnc(Nc4ccc(OCc5ccccc5)c(C(F)(F)F)c4)c3c2)o1`: the liver cell % of control in assay [1] is 107%. The parasite % of control in assay [1] is 128% (inactive). For the same compound, the percent of negative control (+Dex) in assay [2] was 91.5% (inactive). Also, the z-score in assay [2] was -0.11; in assay [3] it was -1.4 (inactive); in assay [4] it was 0.401 (inactive); in assay [7] (setting [8]), 0.000746 (inactive); in assay [7] (setting [9]) it was -0.326. For the same compound, in assay [5], the EGFP object count came to 6. Further, the EGFP/DsRed ratio in assay [5] is 0.123 (inactive). For the same compound, the fraction signal in assay [6] was -0.0055 (inactive).

On to `NCc1ccc(-c2nc(-c3ccc(Cl)c(O)c3)c(-c3ccncc3)[nH]2)cc1`, for which the liver cell % of control in assay [1] came to 94.8%. In addition, the parasite % of control in assay [1] was 77.4% (inactive). Further, the percent of negative control (+Dex) in assay [2] is 91.5% (inactive). Besides, the z-score is -0.18 in assay [2]; 1.2 (inactive) in assay [3]; -0.414 (inactive) in assay [4]; 0.156 (inactive) in assay [7] (setting [8]); -0.269 in assay [7] (setting [9]). In assay [5], the EGFP object count is 2. Further, in assay [5], the EGFP/DsRed ratio was 0.0758 (inactive). In assay [6], the fraction signal is 0.0015 (inactive).

In assay [1], `COC(=O)Nc1nc2ccc(Oc3ccc(NC(=O)Nc4cccc(Cl)c4)cc3)cc2[nH]1` registered a liver cell % of control of 81.3%. Besides, in assay [1], the parasite % of control is 298% (inactive). The percent of negative control (+Dex) in assay [2] was 122% (inactive). For the same compound, the z-score was 1.3 in assay [2]; 1.51 (inactive) in assay [3]; 0.651 (inactive) in assay [4]; -0.179 (inactive) in assay [7] (setting [8]); -0.521 in assay [7] (setting [9]). In addition, in assay [5], the EGFP object count came out at 79.5. For the same compound, the EGFP/DsRed ratio in assay [5] was 1.2 (inactive). Besides, in assay [6], the fraction signal is -0.0045 (inactive).

The compound `COC(=O)c1ccc2c(c1)/C(=C\c1cc(Br)c(O)c(Br)c1)C(=O)N2` yielded a liver cell % of control in assay [1] of 150%. The parasite % of control in assay [1] is 12.2% (active). In addition, the percent of negative control (+Dex) in assay [2] is 110% (inactive). Besides, the z-score in assay [2] is 0.355; in assay [3], -0.645 (inactive); in assay [4] it was -0.838 (inactive); in assay [7] (setting [8]), -0.186 (inactive); in assay [7] (setting [9]), -0.227. Besides, the EGFP object count in assay [5] was determined as 1. Moreover, the EGFP/DsRed ratio in assay [5] is 0.00779 (inactive). Also, the fraction signal in assay [6] was -0.012 (inactive).

For `CCC(=O)Nc1ccc(C)c(-c2ccc(C(=O)NCC3CC3)cc2)c1`, the liver cell % of control in assay [1] is 51.4%. Also, the parasite % of control in assay [1] was 136% (inactive). In assay [2], the percent of negative control (+Dex) is 103% (inactive). In addition, the z-score in assay [2] is 1.16; in assay [3], 0.67 (inactive); in assay [4], 1.18 (inactive); in assay [7] (setting [8]) it was -0.0107 (inactive); in assay [7] (setting [9]), -0.287. Further, the EGFP object count in assay [5] stood at 3. Moreover, the EGFP/DsRed ratio in assay [5] was 0.0318 (inactive). For the same compound, in assay [6], the fraction signal is 0.001 (inactive).

For `O=S(=O)(CCOCc1ccc(-c2ccc3ncnc(Nc4ccc(OCc5cccc(F)c5)c(Cl)c4)c3c2)o1)c1ccccc1`, the liver cell % of control in assay [1] is 105%. In assay [1], the parasite % of control is 111% (inactive). In addition, the percent of negative control (+Dex) in assay [2] is 78% (inactive). The z-score in assay [2] was -1.27; in assay [3], -1.41 (inactive); in assay [4] it was -0.482 (inactive); in assay [7] (setting [8]) it was -0.647 (inactive); in assay [7] (setting [9]), -0.248. Moreover, the EGFP object count in assay [5] was found to be 2. Also, in assay [5], the EGFP/DsRed ratio was 0.0356 (inactive). For the same compound, the fraction signal in assay [6] is -0.003 (inactive).

With `COc1ccc(-c2nn3ncccc3c2-c2ccnc(Nc3ccc4c(c3)OCCO4)n2)cc1`, the liver cell % of control in assay [1] was determined as 172%. The parasite % of control in assay [1] is 12.5% (active). For the same compound, the percent of negative control (+Dex) in assay [2] is 79% (inactive). For the same compound, the z-score in assay [2] is -1.21; in assay [3], 1.58 (inactive); in assay [4], -0.248 (inactive); in assay [7] (setting [8]), 0.896 (inactive); in assay [7] (setting [9]) it was 0.839. Also, the EGFP object count in assay [5] was found to be 1.5. Further, the EGFP/DsRed ratio in assay [5] is 0.0413 (inactive). Also, the fraction signal in assay [6] was 0.0025 (inactive).

These data come from PubChem BioAssay.
